Data reported in PubChem BioAssay (Tox21).
Values joined by “and” are separate entries in the source; they are usually repeats but may differ in a detail not shown here. Equal values may be shown once. Results filed as inconclusive are left out. Some compounds were tested as several samples or in several runs, with calls that do not always agree. Active and inactive are the calls of the source. The call rests on the fitted dose curve; in most records, active means well fitted cell-killing curve with a large enough effect in the repeat runs (not every such curve was filed as active); inconclusive means weak or mixed curves, or effect the other way; inactive means no such curve, though single readings can be large or run the other way.

Assay: qHTS assay to identify small molecule antagonists of the farnesoid-X-receptor (FXR) signaling pathway - cell viability counter screen (AID 743221); further: nearly all actives have a fitted effect of over 50% in size
Conditions: FXR-bla HEK293T viability, CellTiter-Glo luminescence, 16 h; series mostly up to 62.6 µM; activity change, negative = cytotoxicity: at the top concentration
Excerpt: National Center for Advancing Translational Sciences [NCATS]
NIH Chemical Genomics Center [NCGC]
U.S. Environmental Protection Agency [EPA]
National Institutes of Environmental Health Sciences [NIEHS]
National Toxicology Program [NTP]
U.S. Food and Drug Administration [FDA]
The farnesoid-X-receptor (FXR), a nuclear hormone receptor, is highly expressed in liver, intestine, kidney and adrenal cortex. Natural ligands of FXR are the bile acids (Cholic acid, Chenodeoxy cholic acid etc). FXR is an important regulator of diverse metabolic pathways, including the bile acid homeostasis, lipid and glucose metabolisms. FXR regulates the expression of target genes by binding either as a monomer or as a heterodimer with the retinoid X receptor (RXR). Numerous studies have reported that FXR exerts protective function during cholestasis, diabetes, liver regeneration, and cancer. To identify compounds that inhibit FXR signaling, GeneBLAzer FXR-UAS-bla HEK 293T cell line (Invitrogen, Carlsbad, CA) containing a beta-lactamase reporter gene under the control of a UAS response element was used to screen the Tox21 10K compound library. The cytotoxicity of the Tox21 compound library against the FXR-bla cell line was tested in parallel by measuring the cell viability using CellTiter-Glo assay in the same wells.
Tox21 Assay Protocol Summary:
FXR-bla cells were dispensed at 5000 cells/5uL/well in 1536-well black wall/clear bottom plates using a Multidrop Combi (Thermo Fisher Scientific, Waltham, MA) dispenser. After the assay plates were incubated at 37 C and 5% CO2 for 5 h, 23 nL of compounds dissolved in DMSO, positive controls or DMSO only was transferred to the assay plate by a Pintool station (Kalypsys, San Diego, CA), followed by addition of 1 uL Chenodeoxycholic acid (50 uM, final concentration in the wells). The assay plates were incubated at 37C for 16 h. After 1 uL of LiveBLAzerTM B/G FRET substrate was added using a Bioraptr Flying Reagent Dispenser (FRD) workstation (Beckman Coulter, Indianapolis, IN), the plates were incubated at room temperature for 2 h, and fluorescence intensity was measured by an Envision plate reader (PerkinElmer, Shelton, CT). For cell viability readout that measures cytotoxicity, 4uL/well of CellTiter-Glo reagent was added into the assay plates using a Bioraptr FRD. After 30 min incubation at room temperature, the luminescence intensity in the plates was measured using a ViewLux plate reader (PerkinElmer).
On the % scale 0 is the no-effect control and ±100 the full control effect; potency means the concentration at half of the fitted maximal effect.

| SMILES | Potency | activity change, negative = cytotoxicity |
| --- | --- | --- |
| C[C@H]1CCCC(=O)CCC/C=C/c2cc(O)cc(O)c2C(=O)O1 | inactive |  |
| CCCC(C)C1(CC)C(=O)N=C(S)NC1=O (stereo not given) |  | -2.45% (inactive) |
| COc1ccc2c(C(=O)c3ccc(Cl)cc3)c(C)n(CC(=O)O)c2c1 |  | 17.7% (inactive) |
| COC1=CC(=O)O[C@@H](/C=C/c2ccccc2)C1 |  | -1.69% [at 81.1 µM] (inactive) |
| CC#Cc1cc(C)nc(Nc2ccccc2)n1 |  | -1.4% (inactive) |
| BrCCc1ccccc1 |  | 2.1% [at 81.1 µM] (inactive) |
| Cn1c(CCCC(=O)O)nc2cc(N(CCCl)CCCl)ccc21 |  | 16.3% (inactive) |
| CC(C)(C)c1cc(O)ccc1O | inactive |  |
| CCC1(c2ccccc2)C(=O)N(COC)C(=O)N(COC)C1=O |  | 3.71% (inactive) |
| CCCCCCC(=O)CCCCCC/C=C/C[C@@H](O)[C@H](O)[C@@](N)(CO)C(=O)O |  | 0.32% [at 29.1 µM] (inactive) |
| O=C(Cl)OCc1ccccc1 |  | -0.222% [at 81.1 µM] (inactive) |
| O=S1(=O)OCCO1 |  | -8.99% [at 81.1 µM] (inactive) |
| CCc1ccc(C2CCNCC2)cc1 |  | -16.8% (inactive) |
| NC(=O)OCCCc1ccccc1 |  | 5.76% (inactive) |
| CCOP(=S)(OCC)Oc1ccc(Cl)cc1Cl |  | 13.4% (inactive) |
| NC(=O)CS(=O)C(c1ccccc1)c1ccccc1 (stereo not given) |  | -3.86% (inactive) |
| O=C(NC(=O)c1c(F)cccc1F)Nc1cc(Cl)c(F)c(Cl)c1F |  | 0.639% (inactive) |
| C#CC(C)(C)O |  | -9.19% [at 81.1 µM] (inactive) |
| CC[C@@H](CO)NC(=O)[C@@H]1C=C2c3cccc4c3c(cn4C)C[C@H]2N(C)C1 |  | -1.61% (inactive) |
| CON(C)C(=O)Nc1ccc(Br)c(Cl)c1 |  | 0.395% (inactive) |

| SMILES | Potency | activity change, negative = cytotoxicity |
| --- | --- | --- |
| N=C(N)[Se] |  | -0.71% [at 81.1 µM] (inactive) |
| CCN(CC)C1CCCCC1 |  | 2.39% (inactive) |
| CCOC(=O)CCl |  | 11.5% (inactive) |
| CN(C)C1CCCCC1 |  | 6.01% (inactive) |
| COC[C@@H](NC(C)=O)C(=O)NCc1ccccc1 |  | 0.455% (inactive) |
| C=C1CC[C@@]2(O)[C@H]3Cc4ccc(O)c5c4[C@@]2(CCN3CC2CC2)[C@H]1O5 |  | -7.11% (inactive) |
| O=c1[nH]c2ccccc2o1 |  | 15.1% (inactive) |
| CCSC(=O)Cl |  | 4.65% [at 81.1 µM] (inactive) |
| Clc1cc2c(cc1Cl)Oc1cc(Cl)c(Cl)cc1O2 |  | -5.6% [at 0.275 µM] (inactive) |
| O=C1C2CC=CCC2C(=O)N1SC(Cl)(Cl)Cl (stereo not given) | inactive and 42.9 µM (active) |  |
| C=CCc1cc(OC)c2c(c1)OCO2 |  | -7.63% [at 81.1 µM] (inactive) |
| C=C(Cl)CCl |  | 0.618% (inactive) |
| CCN[C@@H](C)Cc1ccccc1 |  | 2.1% [at 81.1 µM] (inactive) |
| Clc1nc(Cl)nc(Nc2ccccc2Cl)n1 |  | -0.657% (inactive) |
| c1cncc([C@@H]2CCCCN2)c1 |  | 1.96% (inactive) |
| BrCC1CO1 (stereo not given) |  | -3.92% [at 81.1 µM] (inactive) |
| CCC(C)C(C)(COC(N)=O)COC(N)=O (stereo not given) |  | 2.3% (inactive) |
| CN(C)CCc1c[nH]c2cccc(OP(=O)(O)O)c12 |  | 12.9% [at 81.1 µM] (inactive) |
| CCC(CC)(CNC(=O)CCCO)c1cccc(OC)c1 |  | 6.28% (inactive) |
| ClC1=C(Cl)C2(Cl)C(CBr)CC1(Cl)C2(Cl)Cl (stereo not given) | inactive |  |
